Measurements reported in the supplement of paper PMC13380429.

Columns and labels:
[1] = system: Vero E6 infected with SARS-CoV-2; assay: morphology score (similarity to uninfected cells); higher = more like uninfected cells; conditions: 24 h
[2] = system: Vero E6 infected with SARS-CoV-2; assay: SARS-CoV-2 infection rate relative to infected DMSO; higher = more infection, active = 60 or less; conditions: 24 h

Row | Compound | morphology score [1] | SARS-CoV-2 infection rate [2]
1 | CO[C@@]1(NC(=O)CSCC#N)C(=O)N2C(C(=O)O)=C(CSc3nnnn3C)CS[C@@H]21 [cefmetazole] (10 µM) | 0.148 | 98.5% (inactive)
2 | Cc1cc(NC(=O)C2=C(O)c3ccccc3S(=O)(=O)N2C)no1 [isoxicam] (10 µM) | -0.111 | 108% (inactive)
3 | COc1ccccc1N1CCN(CCN(C(=O)C2CCCCC2)c2ccccn2)CC1 (10 µM) | 0.0947 | 118% (inactive)
4 | CNC(=N)NCCC[C@H](N)C(=O)O [targinine] (10 µM) | 0.0428 | 106% (inactive)
5 | C[C@H]1O[C@@H](n2cc(F)c(=O)[nH]c2=O)[C@H](O)[C@@H]1O [doxifluridine] (10 µM) | 0.32 | 108% (inactive)
6 | Cc1cc2c(C(C)C)c(O)c(O)c(C=O)c2c(O)c1-c1c(C)cc2c(C(C)C)c(O)c(O)c(C=O)c2c1O [gossypol] (0.833333 µM) | -0.0839 | 104% (inactive)
7 | O=C1Nc2ccc(Cl)cc2[C@@](C#CC2CC2)(C(F)(F)F)O1 [efavirenz] (10 µM) | 0.0664 | 108% (inactive)
8 | Cc1c(CC(C)(C)C(=O)O)n(Cc2ccc(Cl)cc2)c2ccc(F)cc12 (10 µM) | -0.214 | 113% (inactive)
9 | CC(C)[C@H](CO)Nc1nc(Nc2cc(N)cc(Cl)c2)c2ncn(C(C)C)c2n1 [aminopurvalanol-a] (0.833333 µM) | -0.224 | 108% (inactive)
10 | CCn1c(=O)[nH]c2ccccc21 (10 µM) | 0.182 | 92.5% (inactive)
11 | CC(C)CCC[C@@H](C)[C@H]1CC[C@H]2[C@@H]3CC=C4C[C@@H](O)CC[C@]4(C)[C@H]3CC[C@]12C [cholesterol] (10 µM) | 0.178 | 98% (inactive)
12 | Cc1cnc(C(=O)O)c[n+]1[O-] [acipimox] (10 µM) | 0.0683 | 108% (inactive)
13 | Cc1ccc2nc(N)[nH]c(=O)c2c1Sc1ccncc1 [nolatrexed] (10 µM) | -0.166 | 108% (inactive)
14 | CC[C@@H](c1ccc(F)c(F)c1)n1c(C(=O)OC)c(-c2ccno2)[nH]c1=S (10 µM) | -0.0397 | 93.5% (inactive)
15 | COc1ccc(-c2ccc3c(N4CCOCC4)nc(N4C[C@@H](C)O[C@@H](C)C4)nc3n2)cc1CO (0.833333 µM) | 0.12 | 110% (inactive)
16 | Oc1nc(-c2ccc(C(F)(F)F)cc2)nc2c1CSCC2 (0.833333 µM) | 0.149 | 94% (inactive)
17 | O=C(Nc1cnccc1Cl)N1CCN(Cc2ccc3c(c2)OC(F)(F)O3)CC1 (10 µM) | 0.0915 | 106% (inactive)
18 | O=C(Nc1ccccc1F)N[C@H]1N=C(c2ccccc2)c2ccccc2NC1=O (10 µM) | -0.135 | 113% (inactive)
19 | CCNC(=O)Nc1ccc(-c2nc3c(c(N4CCOC[C@@H]4C)n2)CCN(C2COC2)C3)cc1 (0.833333 µM) | 0.13 | 103% (inactive)
20 | C[C@H]1[C@H](OC(=O)CCC(=O)O)O[C@@H]2O[C@@]3(C)CC[C@H]4[C@H](C)CC[C@@H]1[C@@]24OO3 [artesunate] (0.833333 µM) | 0.157 | 97% (inactive)
21 | C/C(=N\Nc1nnc2c(n1)[nH]c1c(C)cccc12)c1ccccn1 (10 µM) | 0.01 | 107% (inactive)
22 | COc1cc2c(NC3CCN(C(C)C)CC3)nc(C3CCCCC3)nc2cc1OCCCN1CCCC1 (10 µM) | 0.297 | 22.5% (active)
23 | C=C(c1ccccc1OCc1cccc(Cl)c1)n1ccnc1 [croconazole] (10 µM) | 0.0614 | 104% (inactive)
24 | Nc1nccc(-c2ccc3noc(-c4ccc(Cl)cc4)c3c2)n1 [PIM-1-Inhibitor-2] (10 µM) | -0.089 | 111% (inactive)
25 | Oc1cccc(-c2c3nc(c(-c4cccc(O)c4)c4ccc([nH]4)c(-c4cccc(O)c4)c4nc(c(-c5cccc(O)c5)c5ccc2[nH]5)CC4)C=C3)c1 [temoporfin] (0.833333 µM) | -0.0311 | 111% (inactive)
26 | COc1nc(N)nc2c1ncn2[C@@H]1O[C@H](CO)[C@@H](O)[C@@H]1O [nelarabine] (10 µM) | -0.0124 | 109% (inactive)
27 | CN1C(CSCC(F)(F)F)Nc2cc(Cl)c(S(N)(=O)=O)cc2S1(=O)=O (stereo unspecified) [polythiazide] (10 µM) | 0.2 | 100% (inactive)
28 | O=C(NCc1cccc(O)c1)Nc1nc(-c2ccncc2)cs1 (10 µM) | 0.392 | 97.8% (inactive)
